Records with an inconclusive call do not appear. The source made the active and inactive calls. Calls follow the shape of the dose curve; as a rule, active = well fitted inhibition curve with a large enough effect; inconclusive = small, poorly fitted or top-dose-only effect; inactive = no such curve, though single readings can be large or run the other way.

The experiment in a line: Counterscreen for APE1 Inhibitors: Fluorescent Dye Displacement Validation Assay (AID 1707).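 Also: plate controls were ThO with dsDNA and no compound for no effect and ThO without dsDNA for full effect.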 The following applies: fluorescent dye displacement from DNA; series mostly up to 57.1 µM; activity change, negative = inhibition: at the top concentration. An excerpt: In order to distinguish true inhibitors of DNA-processing enzymes from promiscuous DNA-binding compounds among screening assay hits, we developed a homogeneous and miniaturized assay based on fluorescent dye displacement test as originally described by Tse and Boger (Accounts of Chemical Research (2004) 37: 61-69). The assay is based on the strong enhancement of fluorescence when Thiazole Orange (ThO) binds to double-stranded DNA: conversely, in the presence of a DNA-binding compound, Thiazole Orange is displaced from the DNA and its fluorescence is reduced.
Buffer. 50 mM Tris-HCl (pH7.5) containing 50mM NaCl, 2 mM MgCl2, and 0.01% Tween-20.
Buffer containing 250 nM ThO in columns 3 and 4 as negative control (no dsDNA).
Reaction mixture: 250 nM ThO and 50 nM dsDNA at final concentration dispensed throughout the plate: in columns 1, 2, 5-48. Column 1 is neutral (100% activity).
5''TAMRA- TC ACC FTC GTA CGA CTC
3'' AG TGG GAG CAT GCT GAG
where F denotes tetrahydrofuran.
Control: Pintool transfer of control compound WB64 (W4761, Sigma-Aldrich) to column 2 of all assay plates as a two-fold 16-point dilution in duplicate (concentration range 5.75 uM - 0.175 nM).
Four uL of reaction mixtures were dispensed to 1536-well Greiner black solid bottom plates. Compounds (23 nL) were transferred […] in order to measure the endpoint fluorescence using 480 nm excitation and 540 nm emission fluorescence protocol.
For orientation: The purpose of a counterscreen is to sort out artefacts and off-target activity.
For the compound `C1CCc2nnnn2CC1`, the “activity change, negative = inhibition” value is 1.34% (inactive).
For `CN1C2CCC1CC(OC(=O)c1c[nH]c3ccccc13)C2` (configuration not stated) the value was -1.05% (inactive); for `O=C(O)c1cc2cc(Cc3cccnc3)ccc2o1`, -1.73% (inactive); for `CC(C)NC[C@@H](O)COc1cccc2ccccc12`, 0.0282% (inactive).
For `CNCCC=C1c2ccccc2CCc2ccccc21` the value was 0.457% (inactive); for `COc1cc(-c2ccc(=O)[nH]n2)ccc1OC(F)F`, 0.0075% (inactive); for `C[C@]12CC[C@@H]3c4ccc(O)cc4CC[C@H]3[C@@H]1CC[C@@H]2O`, -1.13% (inactive).
For `COC(=O)[C@H]1[C@H]2C[C@H]3c4[nH]c5ccccc5c4CCN3C[C@H]2CC[C@@H]1O` the value was 2.68% (inactive); for `Oc1ccc(O)cc1`, 2.19% (inactive).
`CNCCC(Oc1ccccc1C)c1ccccc1` (configuration not stated): the “activity change, negative = inhibition” value is -0.835% (inactive).
For `CCCn1c(=O)[nH]c(=O)c2[nH]cnc21` the value was 0.271% (inactive); for `CC1(C)CCC(NC(=O)[C@@H](N)CCC(=O)O)CC1`, 0.911% (inactive); for `N[C@H](CO)C(=O)O`, 0.999% (inactive).
In the case of `C[N+]1(CCCCC[N+]2(C)CCCC2)CCCC1` it was 4.84% (inactive).
For `C[C@@H]1C(=O)NC2=Nc3cccc(Cl)c3CN21` the value was -0.525% (inactive); for `CC(C)COC(=O)OCN1C(=O)CN(CCN2CC(=O)N(COC(=O)OCC(C)C)C(=O)C2)CC1=O`, 1.61% (inactive).
`CCC(NC(C)C)C(O)c1ccc(O)c(O)c1` (configuration not stated): the “activity change, negative = inhibition” value was 1.9% (inactive).
Take `N[C@@H](Cc1cnc[nH]1)C(=O)O`: the “activity change, negative = inhibition” value was -1.03% (inactive).
For `Nc1cc(Cl)c(NC2=NCCN2)c(Cl)c1`, the “activity change, negative = inhibition” value is -0.259% (inactive).
For `O=C1CCC(c2ccc(-n3ccnc3)cc2)=NN1` the value was 0.972% (inactive); for `CN=C(NC#N)Nc1ccc(C2=NNC(=O)CC2C)cc1` (configuration not stated), 1.72% (inactive).
In the case of `CC(CCc1ccccc1)NCC(O)c1ccc(O)c(C(N)=O)c1` (configuration not stated) it was 4.74% (inactive).

The values are drawn from PubChem BioAssay (NCATS).
